Laboratory results reported in PubChem BioAssay (EPA / NIEHS).
Results filed as inconclusive are left out. Active and inactive are the calls of the source. How the source made its calls: active means hit-call score of the fitted dose curve at least 0.9, where 1 is the maximum; inconclusive means response in the unintended direction; inactive means score below 0.9.

Assay: ATG_M_06_TRANS: Attagene TRANS-FACTORIAL HepG2 Assay for M06 Transcription Factor (Internal Marker) (AID 2282983);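 further: reporter transcript level by RT-PCR then capillary electrophoresis fluorescence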
Details: HepG2 Attagene TRANS M06 internal marker reporter
In short: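 Internal-marker background readout from a multiplexed TRANS reporter system in HepG2; 24 h dosing; mRNA induction quantified by RT-PCR plus capillary electrophoresis fluorescence; DMSO as negative control and baseline.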

| Structure (SMILES) | outcome |
| --- | --- |
| Brc1ccccn1 | inactive |
| O=C1OC(=O)c2ccc3c4c(ccc1c24)C(=O)OC3=O | inactive |
| NCC(F)(F)C(F)(F)C(F)(F)C(F)(F)C(F)(F)C(F)(F)F | inactive |
| CC(C)(C)C(=O)C1C(=O)c2ccccc2C1=O | inactive |
| O=C1c2c(O)ccc(Nc3ccc(CCO)cc3)c2C(=O)c2c([N+](=O)[O-])ccc(O)c21 | inactive |
| CC(C)OC=O | inactive |
| O=S(=O)(Cl)C(F)(F)C(F)(F)C(F)(F)C(F)(F)C(F)(F)C(F)(F)C(F)(F)C(F)(F)F | inactive |
| CC1=CCC(=O)O1 | inactive |
| CC(O)C#CC(C)O (configuration not stated) | inactive |
| NC(=O)C(F)(F)C(F)(F)C(F)(F)C(F)(F)C(N)=O | inactive |
| CCn1c2ccccc2c2ccccc21 | inactive |
| OCC(F)(F)C(F)(F)C(F)(F)CO | inactive |
| CCN(CCO)S(=O)(=O)C(F)(F)C(F)(F)C(F)(F)C(F)(F)C(F)(F)C(F)(F)C(F)(F)C(F)(F)F | inactive |
| NC(=O)C(F)(F)C(F)(F)C(F)(F)C(F)F | inactive |
| CC1=CC2C3C=CC(C3)C2C1C (configuration not stated) | inactive |
| O=C1C=CC(=O)N1c1ccccc1 | inactive |
| O=C=NCc1cccc(CN=C=O)c1 | inactive |
| O=C(O)C(F)(F)OC(F)(F)C(F)(F)OC(F)(F)C(F)(F)OC(F)(F)F | inactive |
| NC(O)(C(F)(F)F)C(F)(F)F | inactive |
| O=C(Cl)C(F)(F)C(F)(F)C(F)(F)C(F)(F)C(F)(F)C(F)(F)C(F)(F)F | inactive |
| CCN(CC)c1ccc(C=O)cc1 | inactive |
| Cc1ccc(S(=O)(=O)C(I)I)cc1 | inactive |
